Experimental data published in PubChem BioAssay.
Values without a mark were called inactive. For part of these data: Entries with a potency or affinity are not part of this list. Active and inactive are the calls of the source. Unless noted, how the calls were made is not given here.

Experiments:
[1] = antimalarial activity against Dd2 strain (AID 2302;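 active means growth inhibition above 50% at the single 2 µM test dose, taken to imply half-maximal potency below 2 µM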;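 further: 0% = DMSO untreated growth and 100% = chloroquine plus artemisinin killed control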); details: P. falciparum Dd2 in RBCs, LDH growth readout, 72 h; at 2 µM; stronger effect = higher value
[2] = human hepatoma cell viability loss – ATP luminescence, cytotoxicity control for P. falciparum antimalarial project, primary screen (AID 2303;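 active means inhibition above 50%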;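 further: 0% = DMSO wells and 100% = digitonin-killed cells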); details: HepG2 viability, 24-48 h, at 10 µM, stronger effect = higher value
[3] = biological target: L-lactate dehydrogenase (Plasmodium falciparum (isolate CDC / Honduras)) (UniProt Q27743); assay: PfLDH activity inhibition – cell lysate, 3D7 strain, counter-screen for P. falciparum growth inhibition project (AID 2304);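 further: 0% = vehicle and 100% = reference inhibitor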; details: P. falciparum 3D7 crude extract, LDH APAD/NBT absorbance; at 2 µM; stronger effect = higher value
Sequence of L-lactate dehydrogenase (Plasmodium falciparum (isolate CDC / Honduras)) (Q27743 whole entry, looked up): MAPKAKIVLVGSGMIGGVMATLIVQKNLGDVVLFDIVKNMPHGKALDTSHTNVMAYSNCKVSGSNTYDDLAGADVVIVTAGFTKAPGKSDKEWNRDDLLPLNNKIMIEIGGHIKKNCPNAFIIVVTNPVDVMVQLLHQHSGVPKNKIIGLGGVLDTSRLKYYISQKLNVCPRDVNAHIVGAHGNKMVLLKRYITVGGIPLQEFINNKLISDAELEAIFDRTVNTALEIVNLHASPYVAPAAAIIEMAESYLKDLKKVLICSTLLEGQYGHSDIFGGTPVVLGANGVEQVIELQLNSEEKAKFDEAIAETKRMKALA

[4] = inhibition of 3D7 malaria parasite growth – strain 3D7 (AID 2306);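 further: 0% = DMSO wells and 100% = chloroquine plus artemisinin control wells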; details: P. falciparum 3D7 erythrocytic growth, LDH absorbance, 72 h; at 2 µM; stronger effect = higher value
[5] = biological target: Calcium-dependent protein kinase 1 (Plasmodium falciparum (isolate 3D7)) (UniProt P62344); assay: PfCDPK1 kinase inhibitors, biochemical, TCAMS library (AID 1159585; cut-off not given, nearly all actives have IC50 up to about 0.98 µM;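 further: inhibitors leave more ATP so luminescence rises with inhibition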); details: recombinant PfCDPK1, Kinase-Glo ATP depletion luminescence
Sequence of Calcium-dependent protein kinase 1 (Plasmodium falciparum (isolate 3D7)) (P62344 whole entry, looked up): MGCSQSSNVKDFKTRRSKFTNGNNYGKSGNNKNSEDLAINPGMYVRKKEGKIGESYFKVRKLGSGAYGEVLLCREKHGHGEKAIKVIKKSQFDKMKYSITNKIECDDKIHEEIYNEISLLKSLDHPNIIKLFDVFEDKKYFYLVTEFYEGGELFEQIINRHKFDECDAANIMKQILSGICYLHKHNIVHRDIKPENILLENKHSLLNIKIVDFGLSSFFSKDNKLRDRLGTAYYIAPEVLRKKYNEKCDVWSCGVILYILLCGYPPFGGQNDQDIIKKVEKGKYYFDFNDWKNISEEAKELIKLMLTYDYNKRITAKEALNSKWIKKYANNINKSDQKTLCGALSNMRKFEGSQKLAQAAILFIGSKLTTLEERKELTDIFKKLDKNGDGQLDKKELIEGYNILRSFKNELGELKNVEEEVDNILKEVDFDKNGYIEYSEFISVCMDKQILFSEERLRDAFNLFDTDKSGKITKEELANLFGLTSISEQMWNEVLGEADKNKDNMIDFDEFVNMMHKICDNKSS

[6] = biological target: Plasmodium falciparum protein kinase 6 (PK6, PF3D7_1337100) (UniProt Q8IDW1); assay: PfPK6 kinase inhibitors, biochemical, TCAMS library (AID 1159586); details: recombinant PfPK6, Kinase-Glo ATP depletion luminescence
Sequence of Plasmodium falciparum protein kinase 6 (PK6, PF3D7_1337100) (Q8IDW1 1-305): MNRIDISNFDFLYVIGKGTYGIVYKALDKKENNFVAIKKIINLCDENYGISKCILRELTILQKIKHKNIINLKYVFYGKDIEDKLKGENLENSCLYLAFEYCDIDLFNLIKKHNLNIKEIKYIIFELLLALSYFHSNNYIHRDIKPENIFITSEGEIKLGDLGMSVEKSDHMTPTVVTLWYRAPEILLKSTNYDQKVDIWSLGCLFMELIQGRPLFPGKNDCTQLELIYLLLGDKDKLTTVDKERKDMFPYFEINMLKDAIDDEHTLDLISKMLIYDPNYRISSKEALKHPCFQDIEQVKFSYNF

[7] = biological target: Protein kinase 7 (PK7), Plasmodium falciparum 3D7 (PF3D7_0213400) (UniProt Q7YTF7); assay: inhibition of Plasmodium PK7 catalytic activity – biochemical, TCAMS antimalarial set, Kinase-Glo luminescence (AID 1159587); details: recombinant PfPK7, Kinase-Glo ATP depletion luminescence
Sequence of Protein kinase 7 (PK7), Plasmodium falciparum 3D7 (PF3D7_0213400) (Q7YTF7 1-343): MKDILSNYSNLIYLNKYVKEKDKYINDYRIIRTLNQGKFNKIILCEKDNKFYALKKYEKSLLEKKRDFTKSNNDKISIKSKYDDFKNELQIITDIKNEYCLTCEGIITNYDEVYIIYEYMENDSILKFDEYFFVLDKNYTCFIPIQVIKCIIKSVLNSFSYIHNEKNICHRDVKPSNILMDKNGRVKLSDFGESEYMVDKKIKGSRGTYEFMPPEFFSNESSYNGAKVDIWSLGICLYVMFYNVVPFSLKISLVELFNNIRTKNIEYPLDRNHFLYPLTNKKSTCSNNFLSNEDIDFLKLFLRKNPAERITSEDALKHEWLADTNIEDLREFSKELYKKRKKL

[8] = biological target: Calcium-dependent protein kinase 4 (Plasmodium falciparum (isolate 3D7)) (UniProt Q8IBS5); assay: PfCDPK4 kinase inhibitors, biochemical, TCAMS library (AID 1159588; cut-off not given, nearly all actives have IC50 up to about 0.91 µM); details: recombinant PfCDPK4, Kinase-Glo ATP depletion luminescence
Sequence of Calcium-dependent protein kinase 4 (Plasmodium falciparum (isolate 3D7)) (Q8IBS5 whole entry, looked up): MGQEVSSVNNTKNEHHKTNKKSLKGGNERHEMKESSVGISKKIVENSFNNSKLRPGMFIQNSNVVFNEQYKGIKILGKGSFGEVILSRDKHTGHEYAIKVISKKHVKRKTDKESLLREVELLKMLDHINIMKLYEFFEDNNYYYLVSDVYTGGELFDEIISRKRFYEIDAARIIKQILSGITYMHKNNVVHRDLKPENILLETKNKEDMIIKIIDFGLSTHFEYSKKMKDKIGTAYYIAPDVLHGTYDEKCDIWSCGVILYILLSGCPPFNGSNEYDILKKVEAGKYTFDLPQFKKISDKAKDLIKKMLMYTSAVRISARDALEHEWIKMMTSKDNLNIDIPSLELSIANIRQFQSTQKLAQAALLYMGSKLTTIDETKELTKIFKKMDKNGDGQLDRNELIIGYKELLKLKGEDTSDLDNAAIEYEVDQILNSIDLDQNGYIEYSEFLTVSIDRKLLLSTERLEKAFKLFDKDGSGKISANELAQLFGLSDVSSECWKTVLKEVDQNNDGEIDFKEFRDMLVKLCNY

Row | SMILES | growth inhibition [1] | inhibition [2] | inhibition [3] | growth inhibition [4] | outcome [5] | outcome [6] | outcome [7] | outcome [8]
1 | Clc1ccc(CNc2ccnc(NCc3ccc4c(c3)OCCCO4)n2)c(Cl)c1 | 20% | 50% (active) | -2% | 94% (active) | inactive | inactive | inactive | inactive
2 | CC(C)c1ccc(NC(=O)c2cccc(CN3CCCN(CC4CCCCC4)CC3)c2)cc1 | 59% (active) | 62% (active) | 2% | 85% (active) | inactive | inactive | inactive | inactive
3 | Cc1cccc(C(=O)Nc2ccnc(N(C)CCCN(C)Cc3cccc(O)c3)c2)c1 | 71% (active) | 27% | -3% | 94% (active) | inactive | inactive | inactive | inactive
4 | Fc1cc(Cl)ccc1Nc1ccnc2cc(-c3scnc3CNCCN3CCOCC3)ccc12 | 84% (active) | -7% | -2% | 99% (active) | inactive | inactive | inactive | inactive
5 | Cc1cc(C(=O)NC2CCN(CC3(c4ccccc4)CCCCC3)CC2)on1 | 95% (active) | -3% | -3% | 97% (active) | inactive | inactive | inactive | inactive
6 | CC(C)Cn1cc(C2CCN(CCN3CCC(CNC(=O)c4ccc(-c5ccc(C#N)cc5)cc4)CC3)CC2)c2ccccc21 | 98% (active) | 28% | 8% | 100% (active) | inactive | inactive | inactive | inactive
7 | CS(=O)(=O)CCNCc1cc(-c2cc3ncnc(Nc4ccc(OCc5cccc(F)c5)c(Cl)c4)c3s2)cs1 | 48% | 8% | -2% | 99% (active) | inactive | inactive | inactive | inactive
8 | CCOc1ccc(NC(=O)c2cn3nc(-c4ccc(OCC)cc4)cc3nc2C2CCNCC2)cc1 | 39% | 36% | -11% | 102% (active) | inactive | inactive | inactive | inactive
9 | N=c1c2c(n(Cc3ccccc3)c3c1CCC3)CCCC2 | 39% | 4% | -4% | 86% (active) | inactive | inactive | inactive | inactive
10 | O=C(Nc1ccc2c(c1)CCC2)N[C@H]1CCN(Cc2ccc(OCCCN3CCCCC3)cc2)C1 | -2% | 9% | -2% | 96% (active) | inactive | inactive | inactive | inactive
11 | O=C(NC1CC1)c1ccc(N2CCC(Oc3ccc(F)cc3)CC2)nc1 | 79% (active) | -2% | -1% | 89% (active) | inactive | inactive | inactive | inactive
12 | COc1cccc2cc(C(=O)N[C@@H](CC(C)C)C(=O)NC(/C=N/NC(=O)c3ccccc3)CCc3ccccc3)oc12 (some centres not stated) | 73% (active) | 8% | -3% | 88% (active) | inactive | inactive | inactive | inactive
13 | C[C@@H]1CN(c2cnn(C/C=C/c3ccc(NC(=O)c4ccc5nonc5c4)cc3)c(=O)c2Cl)C[C@H](C)N1 | 35% | 71% (active) | -3% | 94% (active) | inactive | inactive | inactive | inactive
14 | C=C[C@H]1CN(CCCCCCC)CC[C@H]1CCNc1ccnc2ccc(OC)cc12 | 81% (active) | 99% (active) | 7% | 95% (active) | inactive | inactive | inactive | inactive
15 | CN1CCC(NCc2cccc(-c3cccc(S(=O)(=O)NCc4ccccc4)c3)c2)CC1 | 6% | 57% (active) | -2% | 100% (active) | inactive | inactive | inactive | inactive
16 | COc1ccc(NC(=O)c2ccc3[nH]c(-c4ccc(Cl)cc4)cc3c2)cc1OCCN(C)C | 78% (active) | 32% | 2% | 100% (active) | inactive | inactive | inactive | inactive
17 | CC1CCN(Cc2c(O)ccc3c(=O)c(-c4nc5ccccc5s4)c(N)oc23)CC1 | 99% (active) | 2% | -6% | 98% (active) | inactive | inactive | inactive | inactive
18 | CC(C)NCc1cccc(-c2cccc(NC(=O)c3cccc(Cl)c3)c2)c1 | 38% | 36% | -10% | 98% (active) | inactive | inactive | inactive | inactive
19 | CCOC(=O)c1ccc(N2CCN(CCCNC(=O)/C(=C/C=C/c3cc4cc(Cl)c(Cl)cc4[nH]3)OC)CC2)cc1 | 72% (active) | 39% | 4% | 93% (active) | inactive | inactive | inactive | inactive
20 | Cc1noc(C)c1-c1cccc(CNCc2ccc(-c3ccc(-c4nc5ccc(C(F)(F)F)cc5[nH]4)cc3)cc2)c1 | 97% (active) | 35% | 2% | 102% (active) | inactive | inactive | inactive | inactive

Row | SMILES | growth inhibition [1] | inhibition [2] | inhibition [3] | growth inhibition [4] | outcome [5] | outcome [6] | outcome [7] | outcome [8]
21 | O=C(Cc1cccnc1)Nc1cccc(-c2cccc(-c3nc4ccc(C(F)(F)F)cc4[nH]3)c2)c1 | 38% | 42% | -7% | 99% (active) | inactive | inactive | inactive | inactive
22 | Cc1cccc2[nH]c(-c3ccc(-c4cccc(C(=O)N5CCCCC5C(C)O)c4)s3)nc12 (configuration not stated) | 53% (active) | 27% | -1% | 101% (active) | inactive | inactive | inactive | inactive
23 | COc1ccc(CNc2ccnc3cc(OC)ccc23)cc1 | 74% (active) | 7% | -7% | 100% (active) | inactive | inactive | inactive | inactive
24 | CCCCn1c(Sc2ccc(C#N)c([N+](=O)[O-])c2)nnc1-c1cccc(Cl)c1 | 87% (active) | 30% | 2% | 96% (active) | inactive | inactive | inactive | inactive
25 | c1cc(CN2CCCCC2)cc(-c2ccc(-c3nc4ccccc4[nH]3)cc2)c1 | 88% (active) | 9% | -2% | 101% (active) | inactive | inactive | inactive | inactive
26 | CS(=O)(=O)NCCCNCc1cccc(-c2cccc(-c3nc4ccc(C(F)(F)F)cc4[nH]3)c2)c1 | 100% (active) | 17% | 5% | 99% (active) | inactive | inactive | inactive | inactive
27 | Cc1cc2nc(-c3ccc(C(=O)NCc4ccc(Cl)c(Cl)c4)cc3)[nH]c2cc1C | 83% (active) | 6% | 1% | 96% (active) | inactive | inactive | inactive | inactive
28 | COc1ccc(Nc2nccc(-c3ccc4c(-c5ccsc5)cnc(N)c4c3)n2)cc1 | 98% (active) | 38% | -1% | 101% (active) | inactive | inactive | inactive | inactive
29 | Nc1nc(N)c2c(CCc3ccc4ccccc4c3)cccc2n1 | 6% | 56% (active) | -2% | 102% (active) | inactive | inactive | inactive | inactive
30 | c1ccc(CN2CCN(CCNc3c4ccccc4nc4ccccc34)CC2)cc1 | 97% (active) | 44% | 9% | 100% (active) | inactive | inactive | inactive | inactive
31 | O=C1CSc2ccc(CNC3CCN(CCc4c(F)cnc5ccc(F)cc45)CC3)nc2N1 | 16% | 13% | 1% | 97% (active) | inactive | inactive | inactive | inactive
32 | Cc1cc(F)ccc1Nc1nc(N(C)c2ccccc2)c2cccc(O)c2n1 | 81% (active) | 38% | 2% | 92% (active) | inactive | inactive | inactive | inactive
33 | O=C(/C=C/c1ccc(C(F)(F)F)cc1)NCCCCCN1CCCN(C(=O)Nc2ccc(Cl)cc2)CC1 | -1% | 28% | -1% | 99% (active) | inactive | inactive | inactive | inactive
34 | O=S(=O)(Nc1ccc(CCN2CCC(N3CCCCC3)CC2)cc1)c1cccc2cccnc12 | 45% | 14% | -3% | 101% (active) | inactive | inactive | inactive | inactive
35 | COc1cc2c(cc1C(F)(F)F)N(C(=O)Nc1cccc(-c3ccc(CN(C)C)cc3)c1)CC2 | 93% (active) | 95% (active) | 1% | 101% (active) | inactive | inactive | inactive | inactive
36 | COCCN1CCN(Cc2ccc(-c3ccc(-c4nc5c(C)cccc5[nH]4)s3)cc2)CC1 | 52% (active) | 32% | -2% | 95% (active) | inactive | inactive | inactive | inactive
37 | Cc1cccc(CNc2nc(C)cc(NCCC(=O)NCCOc3ccccc3)n2)c1 | 14% | 18% | 0% | 98% (active) | inactive | inactive | inactive | inactive
38 | COc1ccc2nc3cc(Cl)ccc3c(NCCCCCCNc3c4ccc(Cl)cc4nc4ccc(OC)cc34)c2c1 | 79% (active) | 20% | -5% | 96% (active) | inactive | inactive | inactive | inactive
39 | O=C(NCCCN1CCOCC1)c1ccc(-c2cccc(NC(=O)c3ccc(Cl)c(Cl)c3)c2)cc1 | 68% (active) | 3% | 3% | 100% (active) | inactive | inactive | inactive | inactive
